KCNH2 3.1 block: blocks the human KCNH2 3.1 channel isoform; AID 720553; U2OS KCNH2 3.1, thallium flux FluxOr; stronger effect = lower value; 340,000 tested, 0.95% active; activity change, % (tested at about 1.8 µM);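 active = maximum activity change below -70%; inconclusive = maximum activity change from -70% to -50%; inactive = maximum activity change above -50%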;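 note: thallium influx rate constant from kinetic fluorescence after stimulation buffer; % is set by controls: 0 for no effect and ±100 for the full control effect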
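Kinetic fluorescence (2 min after stimulation buffer) measures Tl+ influx through KCNH2 3.1 expressed by viral transduction in U2OS cells; the rate constant is normalized against DMSO controls serving as positive and negative references.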
TRPML1 blocker: inhibitors of human TRPML1 channel. Q9GZU1. TRPML1-inducible cells, Ca2+ dye fluorescence, FDSS; stronger effect = lower value; inhibition of EC80 agonist-evoked calcium signal. 390,000 tested, 0.02% active. activity change, negative = inhibition, % (no concentration beside the values); in the data active = activity change below about -50%; inconclusive = between about -30% and that limit;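 note: stimulus is agonist 54-4 at its EC80 concentration; % is set by controls: 0 for no effect and ±100 for the full control effect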
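Tet-induced TRPML1-DL cells loaded with Ca8 no-wash calcium dye were read kinetically on FDSS. Compound addition was followed by EC80 agonist 54-4 (4 uM final); inhibition was read over 110 s.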
TRPML1 ag: human mucolipin-1 channel agonism | activation, % (concentration not given with the values) | TRPML1-expressing cells, Ca2+ dye fluorescence, FDSS | AID 624414 | 410,000 tested, 0.12% active | Q9GZU1; in the data active = activation above about 50%; inconclusive = mostly about 30% to 49%; note: 0% is about no effect
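Agonist activity was taken from a 110 s kinetic Ca2+ dye read on the FDSS after pinning compounds onto TRPML1-DL cells. The cells were seeded at 1,500/well with Tet inducer, incubated about 16 h, then dye-loaded at room temperature.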
TRPV1 PAM: potentiators of human vanilloid receptor 1 (TRPV1). Q8NER1. TRPV1-expressing cells, Fluo-8 calcium influx, capsaicin EC20 potentiation. potentiation, % at 8.33 µM. 320,000 tested, 0.02% active. AID 540277; in the data active = potentiation above about 80%; inconclusive = between about 30% and that limit; note: 0% is about no effect
Target sequence (Q8NER1 whole entry, looked up): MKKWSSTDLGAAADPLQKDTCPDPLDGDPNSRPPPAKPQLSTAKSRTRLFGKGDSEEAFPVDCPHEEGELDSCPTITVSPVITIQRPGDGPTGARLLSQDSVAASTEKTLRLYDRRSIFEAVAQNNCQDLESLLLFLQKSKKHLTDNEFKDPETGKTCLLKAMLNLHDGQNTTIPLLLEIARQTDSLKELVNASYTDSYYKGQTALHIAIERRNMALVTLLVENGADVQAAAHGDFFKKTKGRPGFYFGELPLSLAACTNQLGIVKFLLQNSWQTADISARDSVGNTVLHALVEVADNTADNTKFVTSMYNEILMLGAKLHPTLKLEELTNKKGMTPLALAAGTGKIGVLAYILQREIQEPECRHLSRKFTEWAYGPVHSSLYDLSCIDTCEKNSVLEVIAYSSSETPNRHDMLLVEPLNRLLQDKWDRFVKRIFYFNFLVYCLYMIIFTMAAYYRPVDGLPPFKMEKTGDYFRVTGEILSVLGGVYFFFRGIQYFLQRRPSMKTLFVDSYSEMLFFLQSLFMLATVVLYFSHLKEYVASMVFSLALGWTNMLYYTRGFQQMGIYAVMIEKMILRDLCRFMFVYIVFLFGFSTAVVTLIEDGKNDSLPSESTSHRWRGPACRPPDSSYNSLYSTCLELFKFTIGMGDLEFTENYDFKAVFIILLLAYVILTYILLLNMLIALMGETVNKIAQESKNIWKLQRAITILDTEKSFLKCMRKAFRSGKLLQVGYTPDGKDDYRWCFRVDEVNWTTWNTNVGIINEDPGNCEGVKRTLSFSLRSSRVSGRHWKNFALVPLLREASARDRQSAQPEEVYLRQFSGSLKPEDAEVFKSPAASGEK
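TRPV1-expressing cells were cultured overnight at 35.5C and loaded with Fluo-8 calcium dye for 40 to 90 min at room temperature. After a 10 s baseline, compound was added and calcium influx was read kinetically for 3 min (ex 480/em 520 nm).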
TRPV1 ag: activates the human vanilloid receptor TRPV1; Q8NER1; TRPV1-expressing cells, Fluo-8 calcium influx, agonist mode; activation, % at 8.33 µM; 320,000 tested, 0.19% active; AID 540275; in the data active = activation above about 80%; inconclusive = between about 30% and that limit; note: 0% is about no effect
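Fluo-8 calcium influx in TRPV1-expressing cells, kinetic read (ex 480/em 520 nm). Compound added and read 3 min for agonist activity, followed by capsaicin at EC20 final and 2 min further read for enhancement.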
KCNH2 WT inh: KCNH2 (human, wildtype) channel inhibition; U2OS, BacMam KCNH2, thallium flux FluxOr; stronger effect = lower value; AID 720551; activity change, % at 1.84 µM; 340,000 tested, 0.37% active; Q12809;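 active = maximum activity change below -70%; inconclusive = maximum activity change between -70% and -50%; inactive = maximum activity change above -50%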; note: % is set by controls: 0 for no effect and ±100 for the full control effect
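U2OS cells were transduced with wild-type KCNH2 virus (2.03 x 10^8 / mL) for 4 h at room temperature, then cultured overnight at 37 C. Thallium flux was read with FluxOr dye. Rate constants were normalized to DMSO controls.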
An asterisk follows results filed as active; ? = inconclusive; . = no result given. This is a sample that favours compounds with a hit; in the whole collection about 1.3% have one here.

SMILES	KCNH2 3.1 block	TRPML1 blocker	TRPML1 ag	TRPV1 PAM	TRPV1 ag	KCNH2 WT inh
CC(=O)NCC(N)C(=O)c1ccc(C)cc1 (centres undefined)	.	.	-0.2	.	.	.
C[C@]12CCC3C(CCC4=C/C(=N/OCC(=O)NC(CCC(=O)O)C(=O)O)CC[C@@]43C)C1CCC2O (some centres undefined)	-8.8	1.0	0.1	13.0	-3.9	4.9
FC(F)(F)c1ccc2c(c1)nnn2C1CCN(Cc2nnnn2Cc2ccccc2)CC1	-76.1*	0.9	0.2	2.5	-3.6	-28.4
OC(COCc1ccc(Cl)cc1)CN1CC=C(c2ccccc2)CC1 (centres undefined)	-112.3*	-2.1	1.1	3.2	14.7	?
CCN(CC)c1ccc(/C=C/[N+](=O)[O-])cc1	?	1.3	70.9*	-6.3	?	-30.9
Cc1nc2cc(C(F)(F)F)ccc2n1C1CCN(Cc2nnnn2CCc2ccccc2)CC1	-80.6*	10.5	2.6	0.4	1.2	-6.7
Cc1ccc(Cn2nnnc2CN2CCC(n3nnc4cc(C(F)(F)F)ccc43)CC2)cc1	-92.8*	29.4	3.2	-2.4	-0.5	?
O=C(CCCN1CCC2(CC1)C(=O)NCN2c1ccccc1)c1ccc(F)cc1	-81.4*	21.0	75.7*	-4.7	18.0	-38.1
O=C(CN1CCN(CCO)CC1)Nc1ccc(Cl)cc1C(=O)c1ccccc1	-86.8*	2.3	-0.3	6.1	1.0	-22.8
O=C(Nc1ccccc1C(F)(F)F)c1cccn(Cc2ccccc2)c1=O	.	-1.2	0.0	.	.	.
COc1ccc(-n2c(/C=C/c3ccc(O)cc3)nc3ccccc3c2=O)cc1	-21.7	11.9	2.6	2.9	0.8	-92.5*
NCC(=O)c1ccc2ccccc2c1	.	.	0.0	.	.	.
C/C=C1/C[C@@H](C)[C@@](C)(O)C(=O)OCC2=CCN3CC[C@@H](OC1=O)[C@@H]23	.	58.8	0.2	.	.	.
CCCCc1nc2ccccc2c(=O)n1-c1cccc(OC)c1	.	-11.3	0.9	.	.	.
CC12CCC3c4ccc(OC(=O)N(CCCl)CCCl)cc4CCC3C1CCC2O (centres undefined)	-89.4*	71.4	0.9	.	.	34.0
O=C(CN1CCCC2CCCCC21)c1ccc(I)cc1 (centres undefined)	.	.	-0.5	.	.	.
CC(=O)NCC(N)C(=O)c1ccc(Cl)c(Cl)c1 (centres undefined)	.	.	-0.6	.	.	.
O=P1(Oc2ccccc2)CC=CC(COCc2ccccc2)O1 (centres undefined)	.	-10.7	0.5	.	.	.
C=CCn1c(O)c(C(C)=NCCN2CCN(C(=S)NC)CC2)c(=O)[nH]c1=O	-9.8	-14.0	0.2	-1.9	1.8	-99.1*
COc1cc2nc(N3CCCN(C)CC3)nc(N(C)C3CCN(C)CC3)c2cc1OC	.	.	-0.1	.	.	.
O=C(CI)c1ccc(Cl)cc1	.	.	-0.5	.	.	.
O=C(c1cc(F)ccc1F)C1CCCN(CCCc2ccccc2)C1 (centres undefined)	-101.2*	13.5	0.0	7.1	1.4	4.3
O=c1[nH]/c(=C\c2ccc(N(CCCl)CCCl)cc2)c(=O)[nH]/c1=C\c1ccc(N(CCCl)CCCl)cc1	.	.	2.7	.	.	.
Cc1cccc(N2CCN(CCc3ccccc3)CC2)c1C	-81.7*	-7.5	0.8	5.7	-1.6	-47.8
COc1ccccc1N1CCN(Cc2ccc(Br)cc2)CC1	-75.8*	44.6	-0.6	-3.2	14.5	18.7
SMILES	KCNH2 3.1 block	TRPML1 blocker	TRPML1 ag	TRPV1 PAM	TRPV1 ag	KCNH2 WT inh
O=C(CN1CCCCC1)NCC(=O)Nc1ccc(Br)cc1C(=O)c1ccccc1	-77.9*	19.4	1.7	-6.5	1.0	-35.6
CN1CCN(CC(=O)Nc2ccc(Cl)cc2C(=O)c2ccccc2)CC1	-77.6*	6.2	-0.6	5.6	11.5	?
COc1ccc(CN(CCc2c[nH]c3ccccc23)Cc2ccc(OC)cc2)cc1	-106.2*	5.8	2.1	.	.	-42.6
NCC(=O)c1ccc(Cl)c(Cl)c1	.	.	-0.4	.	.	.
Cc1cc(/C=C/c2cccc3sc(C)[n+](CCCCI)c23)ccc1N(CCCl)CCCl	.	.	13.5	.	.	.
O=C(COc1ccccc1)Nc1ccc(Cl)cc1C(=O)c1ccccc1	-6.3	-7.3	0.0	6.8	4.9	-3.1
O=C1/C(=C/c2ccc(N(CCCl)CCCl)cc2)Cc2ccccc21	.	.	73.4*	.	.	.
CN1CC[C@@]2(C)c3cc(O)ccc3N(C)C12 (some centres undefined)	.	.	-0.9	.	.	.
Cc1ccc(Cn2nnnc2CN2CCC(n3nnc4cc(C)ccc43)CC2)cc1	-16.2	-14.1	1.7	8.1	8.4	9.9
O=C(c1cc(F)ccc1F)C1CCCN(Cc2cccc(Cl)c2)C1 (centres undefined)	-0.4	3.8	-0.2	-11.1	18.7	.
CCN(CC)CC(=O)Nc1ccc(Cl)cc1C(=O)c1ccccc1	13.2	-6.8	2.4	.	.	3.3
CCn1c(O)c(/C=N/NC(=O)c2ccccc2)c(=O)[nH]c1=S	-3.5	15.4	3.9	-21.8	?	1.3
COc1ccccc1N1CCN(Cc2ccccc2Cl)CC1	5.4	-5.1	0.4	8.6	1.7	0.7
CCCCCCN1CCN(c2ccccc2Cl)CC1	-79.4*	0.8	0.8	3.5	-2.3	-5.2
COc1ccccc1-n1c(O)c(/C=N/NC(=S)Nc2ccccc2)c(=O)[nH]c1=S	-93.4*	12.9	0.5	-7.3	20.4	-3.2
